A selection: hits, their analogues and other compounds. The true share with any hit is near 9.2%.
FLuc counter: qHTS profiling assay for firefly luciferase inhibitor/activator using purifed enzyme and Km concentrations of substrates (counterscreen for miR-21 project); purified FLuc, Km substrates, luminescence inhibition; Potency, µM (highest dose often 57.5 µM), for inactives: top-dose activity change, negative = inhibition, usual class: inhibitors; 360,000 tested, 6.9% active;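 further: plate controls were vehicle for no effect and reference inhibitor for full effect; nearly all actives have a fitted effect of over 55% in size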
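Purified P. pyralis luciferase (10nM final) with 10uM D-luciferin and 10uM ATP (Km levels) in 50mM Tris acetate pH 7.5, 10mM Mg acetate, 0.01% Tween-20, 0.05% BSA; qHTS 6-point titration, ~60 µM downward; luminescence read.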
SMN2 splice enh: qHTS Assay for Enhancers of SMN2 Splice Variant Expression | AID 1458, 2008 | 210,000 tested, 2.8% active | HEK293 SMN2-luciferase splicing reporter, luminescence, 30-36 h | Potency, µM (top dose mostly 46.1 µM), for the others: at the highest dose activity change, positive = activation, hits mostly activators; further: % of control where 0% means no effect; nearly all actives have a fitted effect of over 55% in size
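HEK293 cells carry an SMN2 minigene-luciferase reporter in which exon 7 inclusion puts luciferase in frame. Cells were seeded at 2000 cells/well, attached for 10-12 hours, then exposed to compounds for 30-36 hours at 37C before ONE-Glo luminescence.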
ELG1 genotoxic: qHTS screen for small molecules that induce genotoxicity in human embryonic kidney (HEK293T) cells expressing luciferase-tagged ELG1 | HEK293T ELG1-luciferase reporter, luminescence, 16 h | Potency, µM (highest dose often 46 µM), for inactives: at the highest dose activity change, positive = activation, most hits filed as activators | 330,000 tested, 1.3% active; further: % of control where 0% means no effect; nearly all actives have a fitted effect of over 60% in size
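Step 1: seed 2,000 HEK293T ELG1-luciferase cells per well. Step 2: add compound or DMSO, incubate 16 hr at 37 °C. Step 3: ONE-Glo, 30 min at room temperature, read luminescence.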
ELG1 DNA repair: qHTS screen for small molecules that inhibit ELG1-dependent DNA repair in human embryonic kidney (HEK293T) cells expressing luciferase-tagged ELG1; 330,000 tested, 2.3% active; Potency, µM (doses to about 46.1 µM), inactives show top-dose activity change, negative = inhibition, hits mostly inhibitors; HEK293T ELG1-luciferase reporter, luminescence, 16 h; DNA damage induced by 5-fluorouridine; further: on the % scale 0 is the no-effect control and ±100 the full control effect; nearly all actives have a fitted effect of over 55% in size
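DMSO vehicle served as the neutral condition. Each well held 2,000 cells given 5-fluorouridine plus compound; after 16 hr at 37 °C/5% CO2, ONE-Glo was added and luciferase measured 30 min later.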
NPC1 prom act: qHTS Assay for NPC1 Promoter Activators; Potency, µM (titrated, usually from 9.22 µM), inactives show at the highest dose activation, usual class: activators; Huh7 NPC1 promoter luciferase reporter, 24 h; 320,000 tested, 2.4% active; further: % of control where 0% means no effect; nearly all actives have a fitted effect of over 60% in size
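Luminescence read-out of NPC1 promoter-driven luciferase in stably transfected Huh7 cells; compounds delivered in DMSO and left 24 h at 37C, 5% CO2, qHTS titration format.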
Rab9 promoter act: qHTS Assay for Rab9 Promoter Activators; Huh7 Rab9 promoter-luciferase reporter, luminescence, 24 h; Potency, µM (top dose mostly 9.22 µM), for the others: at the top dose activation, negative = inhibition, most hits filed as activators; 320,000 tested, 2.8% active; AID 485297, 2010; further: % of control where 0% means no effect; nearly all actives have a fitted effect of over 60% in size
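Cells were plated at 1500 per well in reduced-serum medium with 10% FBS and left 2 h. Compound in DMSO was then added for 24 h at 37 °C. Reporter signal was read by luminescence after 10 min with luciferase detection reagent.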
ELG1 FLuc counter: qHTS screen for small molecules that inhibit ELG1-dependent DNA repair: Hit Confirmation in Cell-Based Luciferin Assay; Potency, µM (top dose mostly 46.1 µM), for the others: top-dose activity change, negative = inhibition, actives largely listed as inhibitors; shares compounds with ELG1 DNA repair; cell-free firefly luciferase luminescence counter-screen, ViewLux; 350 tested, 3% active; further: on the % scale 0 is the no-effect control and ±100 the full control effect
ELG1 Luc conf: HTS assay for small molecules that inhibit ELG1-dependent DNA repair in human embryonic kidney (HEK293T) cells expressing luciferase-tagged ELG1: Hit Confirmation. shares compounds with ELG1 DNA repair. HEK293T ELG1-luciferase levels, luminescence; cells co-treated with 5-fluorouridine. Potency, µM (highest dose often 46.1 µM), inactives show at the top dose activity change, negative = inhibition, usual class: inhibitors. 670 tested, 68% active. AID 624248, 2012; further: on the % scale 0 is the no-effect control and ±100 the full control effect; nearly all actives have a fitted effect of over 55% in size
ELG1 MMS Luc: confirmation of human ELG1 repair inhibitors, MMS stimulated. Potency, µM (doses to about 46.1 µM), for inactives: at the top dose activity change, negative = inhibition, most hits filed as inhibitors. shares compounds with ELG1 DNA repair. AID 624249. HEK293T luciferase-tagged ELG1 level, MMS stimulated. 670 tested, 53% active; further: on the % scale 0 is the no-effect control and ±100 the full control effect; nearly all actives have a fitted effect of over 60% in size
ELG1 5FU viab: qHTS screen for small molecules that inhibit ELG1-dependent DNA repair: Hit Confirmation with 5FU Viability | Potency, µM (highest dose often 46.1 µM), for inactives: at the top dose activity change, negative = viability loss, hits mostly cytotoxic | cell viability with 5-FU, ELG1-dependent repair | 670 tested, under 10 active | shares compounds with ELG1 DNA repair | AID 624250, 2012;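 further: ELG1-luc HEK293T cells cotreated with 5-fluorouridine at 10 µM final; viability measured 16 h after compound addition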
ELG1 MMS viab: qHTS screen for small molecules that inhibit ELG1-dependent DNA repair: Hit Confirmation with MMS Viability | shares compounds with ELG1 DNA repair | Cell viability with MMS, ELG1-dependent DNA repair | Potency, µM (top dose mostly 46.1 µM), for inactives: at the highest dose activity change, negative = viability loss, hits mostly cytotoxic | 670 tested, 33% active | AID 624251, 2012;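 further: ELG1-luc HEK293T cells co-treated with 10 µM MMS; viability read 16 h after compound addition; on the % scale 0 is the no-effect control and ±100 the full control effect; nearly all actives have a fitted effect of over 60% in size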
ELG1 unstim viab: qHTS screen for small molecules that inhibit ELG1-dependent DNA repair: Hit Confirmation with Unstimulated Viability Assay | 900 tested, 8% active | cell viability counter-screen, unstimulated, luminescence | Potency, µM (highest dose often 45.9 µM), for inactives: at the top dose activity change, negative = loss of viability, hits mostly cytotoxic | shares compounds with ELG1 DNA repair;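 further: compound exposure lasted 16 hours before reading; on the % scale 0 is the no-effect control and ±100 the full control effect; nearly all actives have a fitted effect of over 55% in size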
FLuc enzyme: qHTS screen for small molecules that inhibit ELG1-dependent DNA repair: Hit Confirmation in Biochemical Luciferin Assay; Potency, µM (highest dose often 57.5 µM), for the others: at the top dose activity, negative = inhibition, usual class: inhibitors; shares compounds with ELG1 DNA repair; AID 624253, 2012; 350 tested, 10% active; purified firefly luciferase, luminescence counter-screen; further: on the % scale 0 is the no-effect control and ±100 the full control effect
An asterisk follows results filed as active; ? = inconclusive; / = no result shown; [ ] = dose if it differs, or a comment. The call rests on the fitted dose curve; in most records, active means well fitted curve in the direction sought with a large enough effect; inconclusive means small, poorly fitted or top-dose-only effect, or another doubt; inactive means no such curve, though single readings can be large; an effect the other way counts as inactive or inconclusive. Potency means the concentration at half of the fitted maximal effect.

SMILES | FLuc counter | SMN2 splice enh | ELG1 genotoxic | ELG1 DNA repair | NPC1 prom act | Rab9 promoter act | ELG1 FLuc counter | ELG1 Luc conf | ELG1 MMS Luc | ELG1 5FU viab | ELG1 MMS viab | ELG1 unstim viab | FLuc enzyme
Cc1nn(-c2ccccc2)c2c1N(CC(=O)N1CCN(c3ccc(Cl)cc3)CC1)C(=O)CS2 | -6% | / | / | / | / | / | / | / | / | / | / | / | /
CC(C)(C)OC(=O)NCCCCCNC(=O)c1nc[nH]c1C(=O)NCC(=O)OCc1ccccc1 | / | / | -6% | 2.6µM* | / | / | / | 7.9µM* | 11µM* | -18% | 22µM* | 18µM* | /
CCN(CC)c1ccc2cc(C(=O)Nc3cccnc3N3CCOCC3)c(=O)oc2c1 | -17% | / | 6% | 2% | -2% | -2% | / | / | / | / | / | / | /
O=C(CSc1nc2ccc(Nc3nc(N4CCOCC4)nc(N4CCOCC4)n3)cc2s1)Nc1ccccc1Cl | 4% | / | 1% | 2.9µM* | -8% | 0% | ? | 4µM* | -13% | ? | 0% | -7% | -1%
CC(/C=C/C(=O)NO)=C\[C@@H](C)C(=O)c1ccc(N(C)C)cc1 | / | 1.4µM* | / | / | / | / | 119% | / | / | / | / | 14µM* | ?
COCCNC(=S)N(CCO)Cc1cc2cc3c(cc2[nH]c1=O)OCCO3 | -4% | / | 2% | 5% | -3% | 6% | / | / | / | / | / | / | /
COc1cc(C)c(Br)cc1S(=O)(=O)NCc1ccncc1 | 0% | -45% | -3% | 1.6µM* | -20% | -24% | -6% | -7% | 3.2µM* | -7% | 3.2µM* | ? | -1%
Cc1ccc(-c2ccc(SCC(=O)Nc3cc(C)on3)nn2)cc1 | -21% | 7% | 4% | ? | 10% | ? | / | / | / | / | / | / | /
CCC(=O)N1CCc2cc(CNS(=O)(=O)c3ccc(C(C)C)cc3)ccc21 | -3% | -5% | / | / | / | / | / | / | / | / | / | / | /
O=C(Cn1ccc2cc(S(=O)(=O)N3CCCC3)ccc21)NCc1ccc(Cl)cc1 | -12% | / | / | / | / | / | / | / | / | / | / | / | /
CCSc1nnc(NC(=O)c2csc(C)c2)s1 | -17% | 14µM* | ? | ? | 2.8µM* | 2.2µM* | 59% | / | / | / | / | 10% | ?
O=C(CSc1nnc(-c2cccs2)o1)Nc1cccc(C(F)(F)F)c1 | -6% | / | / | / | / | / | / | / | / | / | / | / | /
Cc1cc(C)cc(N(CC(=O)Nc2ccc(Br)cc2)S(=O)(=O)c2c(C)[nH]c(=O)[nH]c2=O)c1 | 1% | / | 0% | 9% | 19% | -11% | / | / | / | / | / | / | /
Cc1ccc(-c2cc(C(=O)NCc3cccs3)no2)cc1 | -10% | 22% | ? | ? | ? | 2µM* | 54% | / | / | / | / | 9% | ?
CC(C)(C)OC(=O)NCCCCCNC(=O)c1nc[nH]c1C(=O)NCCCCCNC(=O)OC(C)(C)C | / | / | -12% | 2.6µM* | / | / | / | 6.3µM* | 14µM* | ? | 28µM* | 16µM* | /
COc1ccc(C(=O)N/C(=C\c2cccs2)c2nc3ccccc3[nH]2)cc1OC | ? | -17% | -2% | 2.3µM* | -1% | 0% | / | 7.9µM* | 1% | ? | -1% | ? | /
COc1nc(Nc2nc3ccccc3c(=O)[nH]2)nc2ccc(C)cc12 | -2% | / | -8% | 4.6µM* | -34% | -30% | / | 2.2µM* | 3.1µM* | ? | 7% | -5% | /
CCC(Sc1ncc(S(=O)(=O)c2ccc(Cl)cc2)c(=O)[nH]1)C(=O)Nc1ccc(OC)cc1 (centres undefined) | ? | -2% | / | / | / | / | / | / | / | / | / | / | /
Cc1nc2cc(-c3ccccc3)nn2c(N)c1-c1ccccc1 | / | / | 1.8µM* | ? | 1µM* | 0.63µM* | 58% | / | / | / | / | 0% | 0.37µM*
CC1(C)Cc2c(c(N3CCOCC3)nc3sc(C(=O)N4CCCCC4)c(N)c23)CO1 | -3% | 5% | 3% | 0.21µM* | 0% | 0% | 20% | 0.45µM* | 1% | ? | -4% | -2% | -12%
COc1ccc(/C=C\c2onc(C)c2S(=O)(=O)N2CCC(C(=O)Nc3cccc(OC)c3)CC2)cc1 | -6% | -35% | / | / | / | / | / | / | / | / | / | / | /
COC(=O)c1cc(S(=O)(=O)NCC2CCN(CCc3ccc(OC)cc3)CC2)c[nH]1 | 4% | / | -3% | 2% | 3% | 15% | / | / | / | / | / | / | /
